Data from PubChem BioAssay (NCATS).
Results filed as inconclusive are left out. Where a call stands in place of a potency, no number is given. Active and inactive are the calls of the source. Unless noted, the call rests on the fitted dose curve; in most records, active means well fitted curve in the direction sought with a large enough effect; inconclusive means small, poorly fitted or top-dose-only effect, or another doubt; inactive means no such curve, though single readings can be large; an effect the other way counts as inactive or inconclusive. Where a SMILES comes first, the peptide text is derived from it. The star is where a group is joined. AFC = O=c1cc(C(F)(F)F)c2ccc(N*)cc2o1

Key:
[1] = target: Phospholipid hydroperoxide glutathione peroxidase GPX4 (Homo sapiens) (UniProt P36969); test: Primary qHTS Assay for Inhibitors of Recombinant Selenoprotein Glutathione Peroxidase 4 (GPX4) (AID 1845192); further: nearly all actives have a fitted effect of over 65% in size; further: potency means the concentration at half of the fitted maximal effect; on activity change, negative = inhibition: series mostly up to about 50 µM
Outline: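 NADPH consumption followed by fluorescence at 340/450 nm, t=0 and after 15 min at room temperature. Reaction started with cumene hydroperoxide (0.5 mM final) after 30 min compound–GPX4 preincubation; final 200 nM GPX4, 100 nM GR, 1 mM GSH, 0.5 mM NADPH.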

[2] = target: Luciferin 4-monooxygenase (Photinus pyralis) (UniProt P08659); test: Primary firefly luciferase (FLuc) qHTS assay for identification of artifact compounds. (AID 1845220); further: nearly all actives have a fitted effect of over 60% in size; further: potency means the concentration at half of the fitted maximal effect; on activity change, negative = inhibition: series mostly up to about 54 µM
Outline: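 Cell-free, 1536-well qHTS. Buffer pH 7.6 with 0.01% Tween-20 and 0.05% BSA; 10 uM D-luciferin, 10 uM ATP; 10 nM P. pyralis luciferase; luminescence after 5 min.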

[3] = Primary fluorescence-based thiol-reactive (MSTI) qHTS assay for identification of artifact compounds. (AID 1845221); further: nearly all actives have a fitted effect of over 65% in size; further: potency means the concentration at half of the fitted maximal effect;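 on activity change, negative = thiol reactive: series mostly up to about 54 µM; thiol-reactive compounds lower the probe fluorescence signal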
Outline: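 Thiol-reactive compounds detected by quenching of 4 uM MSTI fluorescence (525/598 nm) after 1 h room-temperature dark incubation in PBS pH 7.4, 2% DMSO. qHTS titration; percent inhibition Hill-fitted against Acetyl-MSTI/MSTI controls.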

[4] = system: Nanoluciferase (engineered Oplophorus gracilirostris luciferase); test: Primary Nanoluciferase (NLuc) qHTS assay for identification of artifact compounds. (AID 1845222); further: series mostly up to about 54 µM
Outline: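 Compounds are pinned into diluted (1:55) conditioned medium of NLuc-expressing S16 cells and held 15 min at room temperature protected from light. Nano-Glo substrate follows, and luminescence is read 5 min later.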

[5] = Primary redox qHTS assay for identification of artifact compounds. (AID 1845223)
Outline: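 Redox-cycling detection via DTT (250 uM final) oxidation coupled to Amplex Red (25 uM)/HRP (250 mU/mL) in HBSS. 15 min preincubation plus 30 min after DTT, room temperature. Ex/Em 525/598 nm; 4-parameter Hill fit against DMSO and 10 uM DA3003.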

[6] = qHTS drug screen for cell cycle checkpoint inhibitors in PARPi-resistant BRCA-mutant ovarian cancer cell lines. (AID 1963452; calls by dose curve); conditions: PEO1/OlaR viability, CellTiter-Glo luminescence, 96 h, stronger effect = lower value
Outline: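 PEO1, PEO4 and PEO1/OlaR ovarian cancer cells, 600 per well, exposed 96 h at 37C to a dilution series. Viability read by CellTiter-Glo luminescence, normalized to DMSO and empty wells; activity summarized as Z-AUC.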

[7] = measured here: PEO1 parental Z-AUC

Chain of Phospholipid hydroperoxide glutathione peroxidase GPX4 (Homo sapiens) (P36969 whole entry, looked up): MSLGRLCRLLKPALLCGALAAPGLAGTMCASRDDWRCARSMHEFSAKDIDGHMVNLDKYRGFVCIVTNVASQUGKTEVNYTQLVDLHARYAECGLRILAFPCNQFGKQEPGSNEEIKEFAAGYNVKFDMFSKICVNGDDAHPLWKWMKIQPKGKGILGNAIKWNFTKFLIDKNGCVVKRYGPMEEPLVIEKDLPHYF

SMILES: CC(c1ncncc1F)C(O)(Cn1cncn1)c1ccc(F)cc1F (configuration not stated)
- Potency [1]: inactive
- Potency [2]: inactive
- Potency [3]: inactive
- Potency [4]: inactive
- Potency [5]: inactive

SMILES: O=C(Nc1ccc(S(=O)(=O)Nc2nccs2)cc1)C(c1ccccc1)c1ccccc1
- Potency [1]: inactive
- Potency [2]: inactive
- Potency [3]: inactive
- Potency [4]: inactive
- Potency [5]: inactive

SMILES: CN(C)c1nc(NC2CCC(NC(=O)c3ccc(F)c(F)c3)CC2)nc2ccccc12 (configuration not stated)
- Potency [1]: inactive
- Potency [2]: inactive
- Potency [3]: inactive
- Potency [4]: inactive
- Potency [5]: inactive

SMILES: O=C(Nc1ccc(Cl)cc1F)c1ccccc1O
- Potency [1]: inactive
- Potency [2]: 1.2 µM (active)
- Potency [3]: inactive
- Potency [4]: inactive
- Potency [5]: inactive

SMILES: C1CCC[C@H]2CCCN3CC[C@@H](CCCCCC[C@@H]4CCCN5CC[C@@H](CC1)O[C@@H]45)O[C@@H]23
- activity change, negative = inhibition [1]: -4.98% [at 0.121 µM] (inactive)
- outcome [2]: inactive [at 0.0969 µM]
- activity change, negative = thiol reactive [3]: 0.0753% [at 0.0963 µM] (inactive)
- activity, negative = inhibition [4]: 2.4% [at 0.0969 µM] (inactive)
- redox activity (% of DA3003) [5]: -1.13% [at 0.0963 µM] (inactive)

SMILES: Cc1c(C(=O)Nc2ccc(N3CC(C)OC(C)C3)nc2)cccc1-c1ccc(OC(F)(F)F)cc1 (configuration not stated)
- Potency [1]: inactive
- Potency [2]: inactive
- Potency [3]: inactive
- Potency [4]: inactive
- Potency [5]: inactive

SMILES: Cn1nc(C(C)(C)C)cc1C(=O)NC(Cc1cccc(Cl)c1)C(=O)NCC#N (configuration not stated)
- Potency [1]: inactive
- Potency [2]: inactive
- Potency [3]: inactive
- Potency [4]: inactive
- Potency [5]: inactive

SMILES: COc1ccc2c(OC)c3ccoc3nc2c1OC
- Potency [1]: inactive
- Potency [2]: inactive
- Potency [3]: inactive
- Potency [4]: inactive
- Potency [5]: inactive

SMILES: CC1CCN(C(=O)CC#N)CC1N(C)c1ncnc2[nH]ccc12 (configuration not stated)
- Potency [1]: inactive
- Potency [2]: inactive
- Potency [3]: inactive
- Potency [4]: inactive
- Potency [5]: inactive

SMILES: COc1cccc2cc3c(c(O[C@@H]4O[C@H](CO[C@@H]5O[C@H](CO)[C@@H](O)[C@H](O)[C@H]5O)[C@@H](O)[C@H](O)[C@H]4O)c12)C(C)OC3=O (some centres not stated)
- Potency [1]: 9.88 µM (active)
- Potency [2]: inactive
- Potency [4]: inactive
- Potency [5]: inactive

SMILES: O=[N+]([O-])c1cn2c(n1)OCC(OCc1ccc(OC(F)(F)F)cc1)C2 (configuration not stated)
- Potency [1]: inactive
- Potency [2]: inactive
- Potency [4]: inactive
- Potency [5]: inactive

SMILES: CC(=O)N[C@@H](Cc1c[nH]c2ccccc12)C(=O)N[C@@H](CCC(=O)O)C(=O)N[C@@H](Cc1cnc[nH]1)C(=O)N[C@@H](CC(=O)O)C(=O)Nc1ccc2c(C(F)(F)F)cc(=O)oc2c1 (Ac-WEHD-{AFC})
- Potency [2]: inactive
- Potency [3]: inactive
- Potency [4]: inactive
- Potency [5]: inactive

SMILES: CCc1cnn2c(NCc3ccc[n+]([O-])c3)cc(N3CCCCC3CCO)nc12 (configuration not stated)
- Potency [1]: inactive
- Potency [2]: inactive
- Potency [4]: inactive

SMILES: CNC(=O)c1cccc(-c2ccc3c(N4CCOC[C@@H]4C)nc(N4CCOC[C@@H]4C)nc3n2)c1
- Potency [1]: inactive
- Potency [2]: inactive
- Potency [3]: inactive
- Potency [4]: inactive
- Potency [5]: inactive
- Z-AUC [6]: -1.02 (inactive)
- Z-AUC [6, 7]: -0.895
- Z-AUC ([6]; measured here: PEO4 Z-AUC): -0.994

SMILES: Nc1nc(-n2cc(C(=O)O)c(=O)c3cc(F)c(N4CC(O)C4)c(Cl)c32)c(F)cc1F
- Potency [1]: inactive
- Potency [2]: inactive
- Potency [5]: inactive

SMILES: CS(=O)(=O)NCC1CCC(Nc2nc3c(s2)CCSc2ccccc2-3)CC1 (configuration not stated)
- Potency [1]: inactive
- Potency [2]: inactive
- Potency [4]: inactive
- Potency [5]: inactive

SMILES: CCC1=CC2CN(C1)Cc1c([nH]c3ccccc13)[C@@](C(=O)OC)(c1cc3c(cc1OC)N(C)[C@H]1[C@@](O)(C(=O)OC)[C@H](OC(C)=O)[C@]4(CC)C=CCN5CC[C@]31[C@@H]54)C2 (some centres not stated)
- Potency [1]: inactive
- Potency [2]: inactive
- Potency [4]: inactive

SMILES: NC(=O)C(CCC(F)(F)F)N(Cc1ccc(-c2ncon2)cc1F)S(=O)(=O)c1ccc(Cl)cc1 (configuration not stated)
- Potency [1]: inactive
- Potency [2]: inactive
- Potency [3]: inactive
- Potency [4]: inactive
- Potency [5]: inactive

SMILES: N#Cc1ccc(-c2cnc3[nH]cc(NC(=O)c4cccnc4)c3c2)cc1
- Potency [1]: inactive
- Potency [2]: inactive
- Potency [4]: inactive
- Potency [5]: inactive

SMILES: Cc1cnc(Nc2ccc(F)cc2Cl)nc1-c1c[nH]c(C(=O)NC(CO)c2cccc(Cl)c2)c1 (configuration not stated)
- Potency [2]: inactive
- Potency [3]: 2.67 µM (active)
- Potency [4]: inactive
- Z-AUC [6]: -0.685 (inactive)
- Z-AUC [6, 7]: -0.607
- Z-AUC ([6]; measured here: PEO4 Z-AUC): -0.952

SMILES: OC1CCC(Nc2ncc3nc(Nc4c(F)cc(F)cc4F)n([C@H]4CCOC4)c3n2)CC1 (some centres not stated)
- Potency [1]: 20.2 µM (active)
- Potency [2]: inactive
- Potency [4]: inactive

SMILES: CN(C)CCCCC(=O)Nc1ccc(NC(=S)NC(=O)c2ccc(C(C)(C)C)cc2)cc1
- Potency [2]: inactive
- Potency [3]: inactive
- Potency [4]: inactive
- Potency [5]: inactive

SMILES: Cc1ccc(-c2ccc3c(ccc4sc5c(c43)NC[C@@H](C)NC5=O)n2)cn1
- Potency [2]: inactive
- Potency [3]: inactive
- Potency [4]: inactive
- Potency [5]: inactive
- Z-AUC [6]: -0.119 (inactive)
- Z-AUC [6, 7]: 0.305
- Z-AUC ([6]; measured here: PEO4 Z-AUC): -0.383
